Source: PubChem BioAssay AID777 (Sanford-Burnham Center for Chemical Genomics, 2007)
The campaign covered roughly 96,000 compounds. About 19,000 (20%) were called active.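 The calls were made as follows: active = blocking of liver enzyme CYP2C9 beyond about 50% at 5 µM (limit read from the data); inactive = the rest.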 Not all results are given here.

Target: Cytochrome P450 2C9 (Homo sapiens) (UniProt P11712)
Assay: blockers of cytochrome P450 2C9 activity – biochemical, luminescence, ADME assay, primary screen (AID 777)
Details: CYP2C9 Supersomes, luciferin-H conversion, at 5 µM, hits give high values

Cytochrome P450 2C9 (Homo sapiens), sequence (P11712 whole entry, looked up): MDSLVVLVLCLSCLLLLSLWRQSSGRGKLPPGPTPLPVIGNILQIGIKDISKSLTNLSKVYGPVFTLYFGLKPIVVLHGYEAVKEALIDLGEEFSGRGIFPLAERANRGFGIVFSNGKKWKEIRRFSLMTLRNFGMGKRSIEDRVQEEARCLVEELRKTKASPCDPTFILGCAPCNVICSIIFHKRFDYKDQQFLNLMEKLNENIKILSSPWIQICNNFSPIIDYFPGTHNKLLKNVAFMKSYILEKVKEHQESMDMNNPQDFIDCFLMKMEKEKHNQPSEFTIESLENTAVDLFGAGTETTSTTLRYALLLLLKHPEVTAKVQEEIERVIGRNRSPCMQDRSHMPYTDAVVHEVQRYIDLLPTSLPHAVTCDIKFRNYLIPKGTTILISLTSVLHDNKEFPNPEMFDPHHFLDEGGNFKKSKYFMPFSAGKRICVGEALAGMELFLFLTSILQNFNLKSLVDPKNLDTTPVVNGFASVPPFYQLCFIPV

Structure (SMILES) | inhibition
Cc1nc2nc(COc3ccccc3)[nH]n2c(=O)c1Cc1ccccc1 | 17.5% (inactive)
O=C(CN1CCN(S(=O)(=O)c2ccc(F)cc2)CC1)Nc1ccccc1F | 40.4% (inactive)
Cc1ccc(S(=O)(=O)Nc2ccc3ncccc3c2)cc1 | 84.1% (active)
O=C(NC1CCN(Cc2ccccc2)CC1)c1ccccc1F | 7.8% (inactive)
COc1ccc(C2C3=C(OC(C)=O)c4ccccc4C3=Nc3c2c(=O)n(C)c(=O)n3C)cc1 (stereo unspecified) | 7.6% (inactive)
Cc1nn(C)c(Oc2ccccc2)c1[N+](=O)[O-] | 29.1% (inactive)
CC(=O)Nc1ccc(NS(=O)(=O)c2cc(C)sc2C)cc1 | 56.5% (active)
O=C(c1ccco1)N1CCN(c2cccc(Cl)c2)CC1 | 17.6% (inactive)
Cc1ccc(Oc2ccc(N)cc2)cc1 | 29.2% (inactive)
CCC(=O)NC(Nc1nc2ccc(C)cc2s1)(C(=O)OC)C(F)(F)F (stereo unspecified) | 97% (active)
O=C(Cn1nc(Cc2cccnc2)c2ccccc2c1=O)NCC1CCCO1 (stereo unspecified) | 21.3% (inactive)
CC(C)(C)NC(=O)NC(=O)COC(=O)Cn1c(C(F)(F)F)nc2ccccc21 | 43.9% (inactive)
CCOC(=O)c1nn(-c2cccc(C)c2)cc1C(=O)c1ccccc1 | 33.5% (inactive)
Nc1ccc(Nc2ccccc2)cc1 | 12.1% (inactive)
CCC(=O)Nc1cccc(NC(=O)c2cccnc2)c1 | 6.5% (inactive)
Cc1c(CCO)c(=O)n(-c2ccccc2)n1S(=O)(=O)c1ccc(F)cc1 | 37.6% (inactive)
COc1ccccc1NS(=O)(=O)N(C)C | -23% (inactive)
COC(=O)C(C)n1cnc2c(nnn2-c2cccc(Cl)c2)c1=O (stereo unspecified) | 1.7% (inactive)
CN(C)CCCn1c(N)c(C#N)c2nc(C#N)c(C#N)nc21 | -11.9% (inactive)
CSc1ncccc1C(=O)OCC(=O)N1CCOCC1 | -8% (inactive)
Cc1ccc(N2CCN(/N=C/c3cccs3)CC2)cc1 | -7% (inactive)
Cc1cccc(CCNS(=O)(=O)c2ccc(S(=O)(=O)NC3CCCC3)cc2)c1 | 65.4% (active)

Structure (SMILES) | inhibition
O=C(CSCc1ccc([N+](=O)[O-])cc1)NCCSCc1ccccc1 | 44.2% (inactive)
CCOc1cc(C(=O)N2CCc3cc(OC)c(OC)cc3C2)ccc1OC(F)F | 30.7% (inactive)
COc1ccccc1-c1nc(C#N)c(N2CCC(C(N)=O)CC2)o1 | -9.8% (inactive)
CCOC(=O)c1c(NC(=S)Nc2ccccc2)sc2c1CCN(C)C2 | 24.5% (inactive)
S=C(NCCC1=CCCCC1)Nc1ccccc1 | 14.4% (inactive)
COc1ccc2oc(=O)c(C(=O)O)cc2c1 | -6.4% (inactive)
Cc1oc(-c2ccccc2Cl)[n+]([O-])c1C | 7.1% (inactive)
O=C(O)c1ccccc1NC(=S)NC(NC(=O)c1ccccc1[N+](=O)[O-])C(Cl)(Cl)Cl (stereo unspecified) | 72.3% (active)
COc1ccc(-c2nnco2)cc1OC | -14.9% (inactive)
COc1cccc(C2/C(=C(/O)c3ccc(F)cc3)C(=O)C(=O)N2CCN(C)C)c1 (stereo unspecified) | -22.1% (inactive)
CCOc1ccccc1N(CC(=O)NC1CCCCC1)C(=O)CCCC(=O)Nc1ccccn1 | 79.8% (active)
COC(=O)[C@H](C(C)C)n1c(C)c(C(C)=O)c(C(C)=O)c1C | 7% (inactive)
COc1ccc(N/N=C2/CCCCC2=O)cc1 | -10.8% (inactive)
CC(C)Nc1nc(N(c2ccccc2)c2ccccc2)nc(-n2ccnc2)n1 | 29% (inactive)
CCC(c1nnnn1C1CCCC1)N(Cc1cccs1)Cc1cc2cccc(C)c2[nH]c1=O (stereo unspecified) | -52.1% (inactive)
Cc1cccn2c(=O)c(/C=C3\SC(=S)N(CC(C)C)C3=O)c(NCCCOC(C)C)nc12 | 27% (inactive)
O=C(CCC(=O)OCc1cccc(C(=O)Oc2ccccc2)c1)Nc1cccc2ccccc12 | 95.5% (active)
CCCCN=C(N)/C(C(=O)OCC)=C(\O)c1ccc(OC)cc1 | 20.5% (inactive)
CCCc1cc(=O)[nH]c(SCC(=O)c2cc(C)n(CCC)c2C)n1 | 5.3% (inactive)
COC(=O)c1ccc(CSc2nc3cc(Cl)ccc3o2)cc1 | -7.6% (inactive)
CCCCCCOC(=O)NCC(O)c1ccccc1 (stereo unspecified) | 23.8% (inactive)
CC(C)(C)C(=O)CCN1C(=O)C2(OCCO2)c2ccccc21 | 7.8% (inactive)

Structure (SMILES) | inhibition
O=c1[nH]c2c(c(=O)n1Cc1ccccc1)CCC2 | -27.1% (inactive)
COc1ccc(-c2cc(C(=O)NC(C(=O)O)C(C)C)c(C)o2)cc1OC (stereo unspecified) | 21% (inactive)
CC1=NN(C(C)C)C(=O)C1 | 12.8% (inactive)
N=c1n(Cc2ccc(Cl)cc2)c2ccccc2n1CC(O)c1ccco1 (stereo unspecified) | 23.2% (inactive)
O=C(O)/C=C/C(=O)Nc1ccc(F)cc1F | 3.9% (inactive)
Cc1nc2ccc(S(=O)(=O)NC(C(=O)N3CCCCCC3)C(C)C)cc2s1 (stereo unspecified) | 26.6% (inactive)
CC1CCN(C(=O)CN(c2ccc(Oc3ccccc3)cc2)S(C)(=O)=O)CC1 | 50.7% (active)
CCS(=O)(=O)c1ccc2c(c1)N(S(=O)(=O)c1ccccc1)CC(C(=O)O)O2 (stereo unspecified) | 42.8% (inactive)
CC(=O)c1cccc(NC(=O)c2ccncc2)c1 | 68.3% (active)
CCOC(=O)c1sc(NC(=O)c2cc(S(=O)(=O)N3CCOCC3)ccc2C)nc1C | 71% (active)
COCCNC(=O)Cn1cc2c(n1)CCCCC2 | 1.8% (inactive)
CCN(CC)C(=O)CCC(=O)Nc1ccc(C(=O)OC)cc1 | 8.6% (inactive)
Cc1ccccc1NC(=O)Cc1nnc(SCC(=O)N2CCN(c3ccccc3)CC2)n1C | 13.3% (inactive)
COc1ccc(-c2nn3c(-c4ccccc4)nnc3s2)cc1OC | 6.9% (inactive)
COc1cc(/C=C(/NC(=O)c2ccccc2)C(=O)Nc2cccc(O)c2)c([N+](=O)[O-])cc1OC | 16.6% (inactive)
C=CCn1c(SCn2nnc3ccccc3c2=O)nnc1-c1ccc(Cl)cc1 | 67.1% (active)
COc1cc2c(cc1OC)C(c1ccc(C)o1)CC(=O)N2 (stereo unspecified) | -9% (inactive)
O=C(c1ccccn1)c1ncc(C(F)(F)F)cc1Cl | 11.2% (inactive)
COc1ccc(C(=O)Nc2cc(C)ccc2NC(=O)COc2ccccc2)cc1 | 6.9% (inactive)
CC(C)c1cc(C(N)=O)c(NC(=O)c2cccc(COc3ccc(Br)cc3)c2)s1 | 56.1% (active)
CCCCOc1ccc(C(=O)NCc2ccncc2)cc1 | 58.4% (active)
CC(=O)c1c(C)[nH]c(C(=O)NCCCN2CCCC2)c1C | -3.6% (inactive)
